Assay outcomes deposited in PubChem BioAssay by several laboratories.
Cav32 inh – inhibitors of human Cav3.2 T-type calcium channel. 4% of 100,000 active. AID 449739. O95180. B-score at 10 µM. Cav3.2-expressing cells, Fluo-4 calcium fluorescence FDSS; active compounds read low;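 active = single-dose well whose peak fluorescence ratio is a statistical outlier from its plate by either plate-standardised score or position-corrected B-score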
Pyk2 oligo antag – blocks oligomerization of human Pyk2 in cells. Q14289. 0.83% of 99,000 active. z-score (the deposit names both 25 µM and 10 µM). Q293 cells, Pyk2 FERM NanoBiT luminescence; active compounds read low;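 active = Z-score of -3 or lower, scaled per plate to the spread of control and sample wells; inactive = z-score above -3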;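 also: negative z-score means lost luminescence so less FERM oligomerization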
M1 agonist – M1 muscarinic receptor agonism; CHO-M1 cells, Fluo-4 calcium fluorescence, agonist mode; active compounds read high; B-score at 10 µM; 3% of 64,000 active; AID 626;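 active = fluorescence rise, raw or as B-score row- and column-corrected plate score, outside the 99.7% band of its plate's samples, either direction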
M1 antag – blocks the rat M1 muscarinic receptor response to acetylcholine; P08482; CHO-M1 cells, Fluo-4 calcium, ACh EC80 antagonist mode; active compounds read low; B-score at 10 µM; 3.4% of 64,000 active; AID 628;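 active = calcium fluorescence response, raw or row-and-column corrected B-score, differing from the plate sample mean either way at a set confidence level, mostly lower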
M1 antag confirm – M1 muscarinic receptor (rat) antagonism, confirmed; shares compounds with M1 antag; CHO-M1 cells, Fluo-4 calcium, ACh EC80 antagonism; active compounds read low; calcium response (max-min fluorescence) at 10 µM; 43% of 1,700 active;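 active = calcium response below the same-plate mean of wells given acetylcholine alone at its 80%-effect dose, minus 3 SD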;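 also: raw fluorescence intensity difference in arbitrary instrument units and not normalized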
mGluR4 antag – selectivity test for M1 antagonists: human mGluR4 receptor | CHO-mGluR4 calcium flux, Fluo-4 fluorescence, glutamate EC80; active compounds read low | shares compounds with M1 antag | AID 678 | 0.9% of 1,700 active | fluorescence response (max-min) at 10 µM;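 active = fluorescence response below the plate's average for near-maximal glutamate wells, less 3 SD of those wells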;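 also: raw unnormalized fluorescence span taken in the window right after glutamate addition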
The depositor's hits bear a star; . = not tested or not shown. In the library only some 7.1% were active in any assay of this set; here they are far more common.

SMILES	Cav32 inh	Pyk2 oligo antag	M1 agonist	M1 antag	M1 antag confirm	mGluR4 antag
CC1(C)CC(=O)CC(=NCC(=O)O)C1	-0.168	0.91	0.542	-2.64*	665	268
CCC1CCCCN1Cc1ccc(OC)c(C)c1C (centres undefined)	-0.0384	0.78	.	.	.	.
CCCc1cc(=O)oc2cc(C)cc(OC(=O)c3ccco3)c12	0.143	-2.17	-0.289	-2.92*	551	205
CCOC(=O)C1CCN(C(=O)c2cc3cc4cc(OC)ccc4nc3o2)CC1	0.516	1.15	5.06	-3.19*	432*	196
O=C(CCC1CCCC1)N1CCN(C(=O)c2ccco2)CC1	0.126	-0.44	0.143	-2.99*	654	237
CC(C)OC(=O)CSc1nnc(CNc2cccc(Cl)c2)n1C	0.619	0.24	.	.	.	.
CCOC(=O)c1sc(NC(=O)C(CC)Sc2nc3ccccc3[nH]2)nc1C (centres undefined)	0.145	-0.51	.	.	.	.
O=[N+]([O-])c1cc(Cl)cc(C2=NCCN2)c1	0.605	-0.45	.	.	.	.
CCOC(=O)Cc1nc2ccccc2[nH]1	-0.561	-0.04	0.434	-4.11*	656	169
Cc1ccc(F)c([C@H]2C3C=CCC(c4ccccc4)C3C(=O)N2Cc2ccccc2)c1 (some centres undefined)	-1.54	.	.	.	.	.
Cc1ccc(NS(=O)(=O)c2cc(NC(=O)c3cc4c(s3)CCCC4)ccc2C)c(C)c1	.	0.74	.	.	.	.
O=C(CN(c1ccccc1)S(=O)(=O)c1ccccc1)N1CCN(Cc2ccc3c(c2)OCO3)CC1	-1.69	-0.97	-0.0994	-4.05*	436*	242
COc1ccccc1Cc1noc(COc2cccc(C)c2C)n1	-2.19	-1.06	-1.23	-2.68*	575	247
NC(=O)COc1ccc(=O)n(-c2ccccc2)n1	0.579	.	-0.764	-2.36*	564	226
CCOC(=O)c1ccc(NC(=O)CSc2nccn2C)cc1	0.107	-0.34	-0.227	-3.29*	623	229
COc1cc(C2C(C#N)=C(N)Oc3n[nH]c(C)c32)cc2c1OCO2 (centres undefined)	-0.141	-0.3	0.0944	-4.78*	642	228
O=C1OCC(CO)(CO)N=C1NNc1ccc(Cl)c(Cl)c1	-0.451	1.49	.	.	.	.
COc1ccc(NC(=O)c2ccco2)cc1NC(=O)c1ccc(C)cc1	-0.762	-0.58	0.228	-0.289	.	.
COc1cc2c(cc1OC)CN(C(=O)c1ccc(OC)c(S(=O)(=O)N3CCOCC3)c1)CC2	1.58	0.09	-0.731	-0.836*	586	239
Nc1nc(SCc2ccc(Cl)cc2)[nH]c(=O)c1-c1ccccc1	-1.32	-1.03	.	.	.	.
CSc1ccc(S(=O)(=O)N2CCN(Cc3ccc4c(c3)OCO4)CC2)cc1	-3.86	.	-0.159	-2.11*	440	208
O=C(CSc1cn(CCNC(=O)c2cccs2)c2ccccc12)NCc1ccccc1	-3.97	.	.	.	.	.
Cc1ccc2nc(NC3=NCN(Cc4ccco4)CN3)nc(C)c2c1	.	.	0.605	-2.89*	392	227
Cc1onc(-c2ccccc2)c1C(=O)Nc1cccc(OC(C)C)c1	-0.987	-0.48	-0.421	-0.0746	.	.
COCCCNC(=O)CS(=O)(=O)Cc1nc(-c2ccccc2C)oc1C	1.2	.	-0.977	-3.04*	665	255
SMILES	Cav32 inh	Pyk2 oligo antag	M1 agonist	M1 antag	M1 antag confirm	mGluR4 antag
CCCC(O)(CCN1CCOCC1)c1ccc(Br)cc1 (centres undefined)	-0.16	0.04	-0.354	-3.56*	283*	243
Cc1ccc2nc(SCc3ccc([N+](=O)[O-])cc3)nc(C)c2c1	-0.573	0.12	.	.	.	.
Cc1ccc(-n2c(=O)[nH]cc(C(=O)Nc3ccc4c(c3)OCCO4)c2=O)cc1C	0.805	-2.31	-1.81	0.00629	.	.
CCCCN(CC)CCNC(=O)c1cc2c(=O)n(C)c3ccccc3c2n1C	1.51	.	-0.0484	-4.25*	412*	229
CC(Oc1ccc(Cl)cc1Cl)C(=O)NCc1ccncc1 (centres undefined)	0.643	0.9	0.635	-2.43*	605	223
CCN1CCN(C(=O)c2ccc(NS(=O)(=O)c3ccccc3)cc2)CC1	0.316	-0.89	0.802	-0.474	.	.
Cc1ccc2oc(C(=O)NCc3ccc4c(c3)OCO4)c(C)c2c1	.	-0.79	-0.413	-1.97	.	.
CCc1ccc(N(C(=O)c2snc(C(N)=O)c2N)C(C(=O)NCCC(C)C)c2c[nH]c3ccccc23)cc1 (centres undefined)	0.679	-0.19	.	.	.	.
CC1=C(CC[C@@H](C)CO)OC2CC3C4CCC5CC(O)CCC5(C)C4CC(=O)C3(C)C12 (some centres undefined)	-3.61	.	.	.	.	.
CC(C)(C)c1ccccc1OCCN1CCCC1	.	0.52	0.124	-11.5*	176*	209
Cc1ccc2nc(NC3=NCN(Cc4ccc5c(c4)OCO5)CN3)nc(C)c2c1	.	.	0.0216	-4.18*	90.1*	273
CC(c1ccco1)N(C(=O)c1cccs1)c1ccccn1 (centres undefined)	0.324	1.56	-0.136	-0.585	.	.
CC(C)[C@H](NS(=O)(=O)c1ccccc1)C(=O)OCn1nnc2ccccc2c1=O	-0.347	0.97	.	.	.	.
COC(=O)c1c(NC(=O)CSc2nnc(Cn3nnc4ccccc43)n2C)sc(C)c1C	-0.525	1.82	1.3	-2.35*	430*	255
COc1cc(-n2c3nc4ccccc4nc3c3c(=O)n(Cc4ccco4)cnc32)cc(OC)c1OC	.	.	-0.525	0.38	.	.
COc1ccc(Cl)cc1NC(=O)C(C)Sc1n[nH]c(N)n1 (centres undefined)	.	-0.31	.	.	.	.
Fc1cccc(Cl)c1CSc1nnc(COc2cccc3cccnc23)o1	-2.82	0.53	0.857	-1.23	.	.
COc1ccc(-c2nc3ccccc3c(C(=O)Nc3ccc(S(=O)(=O)Nc4cc(C)on4)cc3)c2C)cc1	2.06	-0.47	.	.	.	.
CN1CCN(CCC(=O)N2c3ccccc3Sc3ccc(Cl)cc32)CC1	1.57	0.16	0.208	-11.2*	268*	255
O=C(CC1C(=O)NCCN1C(=S)Nc1ccccc1)Nc1ccc2c(c1)OCCO2 (centres undefined)	0.592	-1.04	.	.	.	.
COC(=O)c1cc(NC(=O)CC2SC(=Nc3ccccc3)N(CCc3c[nH]c4ccccc34)C2=O)cc(C(=O)OC)c1 (centres undefined)	-0.115	-1.91	.	.	.	.
Cc1cc(C(=O)N2CCN(c3ccccc3)CC2)c(C)o1	-0.535	1.25	.	.	.	.
CC1=NC(Nc2nc(C)c3ccccc3n2)=NC(C)(C)C1	-0.0964	-0.16	-0.174	-9.63*	224*	212
CN(C)CCOC(=O)C1(c2ccccc2)CCOCC1	-0.00614	-0.59	-1.43	-3.23*	362*	202
COc1ccccc1NC(=O)C1=C(C)NC2=C(C(=O)CCC2)C1c1ccc2c(c1)OCO2 (centres undefined)	-0.179	-0.37	-0.0291	0.213	.	.
COc1ccc2c(c1)Sc1ccccc1N2CCN(C)C	-0.095	0.16	0.437	-8.57*	114*	247
O=C(CSc1ccc2c(c1)OCCO2)Nc1ccc(Cl)cn1	-0.00668	0.6	-2.55	-3.22*	485	224
